M4 ag = human M4 muscarinic receptor agonists, primary screen, CHO-K1 cells, Fluo-8 calcium fluorescence | Muscarinic acetylcholine receptor M4 (Homo sapiens), P08173 | CHO-K1 hM4/Gqi5; vehicle 0%, full acetylcholine response 100% | activation, % at 3 µM | hit rate 0.14% among 360,000;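 active means activation above the run mean over all test wells plus 3 SD, cut at about 32% in these data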;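 further: peak over basal fluorescence ratio per well then scaled between controls; 0% = DMSO wells and 100% = acetylcholine at EC100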
Target sequence (P08173 whole entry, looked up): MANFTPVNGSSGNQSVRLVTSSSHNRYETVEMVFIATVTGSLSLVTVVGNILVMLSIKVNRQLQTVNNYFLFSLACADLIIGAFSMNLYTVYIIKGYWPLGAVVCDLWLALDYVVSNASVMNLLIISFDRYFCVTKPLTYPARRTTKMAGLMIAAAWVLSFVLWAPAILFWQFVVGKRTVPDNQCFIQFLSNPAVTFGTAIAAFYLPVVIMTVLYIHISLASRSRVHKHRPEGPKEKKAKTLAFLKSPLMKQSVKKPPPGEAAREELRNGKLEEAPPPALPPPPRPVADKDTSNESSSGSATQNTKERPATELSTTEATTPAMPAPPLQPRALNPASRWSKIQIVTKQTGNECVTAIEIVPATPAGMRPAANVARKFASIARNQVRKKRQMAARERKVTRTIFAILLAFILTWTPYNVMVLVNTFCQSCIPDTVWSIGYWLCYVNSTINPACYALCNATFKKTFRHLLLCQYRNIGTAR
M1 ag = human M1 muscarinic receptor agonists, primary screen, Fluo-8 calcium fluorescence, CHO-K1 cells, HTS; Muscarinic acetylcholine receptor M1 (Homo sapiens), P11229; CHO-K1 hM1, agonist mode; 0% DMSO, 100% acetylcholine EC100; activation, % at 3 µM; hit rate 0.33% among 360,000;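 active means activation above the run's mean compound activation plus 3 SD, cut at about 16% in these data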;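 further: peak over basal fluorescence ratio within a 140 s kinetic read after compound addition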
CHRM1 PAM = human M1 muscarinic receptor positive allosteric modulators, primary screen, CHO-K1 cells, Fluo-8 calcium fluorescence, 1536-well; hit rate 0.088% among 360,000; AID 588819, 2011; CHO-K1 hM1, ACh EC20; 0% = ACh EC20, 100% = maximal ACh; activation, % at 3 µM; Muscarinic acetylcholine receptor M1 (Homo sapiens), P11229; in the data active means activation above about 19%, passing the limit was not always enough
M1 antag = human M1 muscarinic receptor antagonists, primary screen, CHO-K1 cells, Fluo-8 calcium fluorescence, 1536-well | Muscarinic acetylcholine receptor M1 (Homo sapiens), P11229 | inhibition, % at 3 µM | CHO-K1 hM1, ACh EC80 antagonist | hit rate 1.3% among 360,000;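 active means percent inhibition above its own plate's cutoff, namely the mean of that plate's compound wells plus 3 SD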;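 further: peak over basal fluorescence ratio during 140 s after agonist addition; 0% = ACh EC80 plus DMSO and 100% = DMSO alone without agonist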
M4 PAM = human M4 muscarinic receptor positive allosteric modulators, primary screen, CHO-K1 cells, Fluo-8 calcium fluorescence; activation, % at 3 µM; CHO-K1 hM4/Gqi5, ACh EC20; 0% = ACh EC20, 100% = maximal ACh; hit rate 0.4% among 360,000;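 active means activation above its plate's cutoff, the mean activation of sample wells plus 3 SD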
CHRM4 antagonist = human M4 muscarinic receptor antagonists, primary screen, CHO cells, Fluo-8 calcium fluorescence. Muscarinic acetylcholine receptor M4 (Homo sapiens), P08173. CHO-hM4 cells, ACh EC80. inhibition, % at 3 µM. hit rate 0.73% among 360,000. AID 624125, 2012;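 active means inhibition above its plate's cutoff, the mean inhibition of sample wells plus 3 SD, cut at about 27% in these data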;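 further: 0% = acetylcholine EC80 with DMSO and 100% = DMSO without agonist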
* hit, by the source's call; . = no result shown. A selection: hits, their analogues and other compounds. The true share with any hit is near 2.2%.

SMILES	M4 ag	M1 ag	CHRM1 PAM	M1 antag	M4 PAM	CHRM4 antagonist
CCN(CC)C(=O)C1CCCN(c2ncnc3c2cnn3-c2cccc(C)c2)C1 (configuration not stated)	1	-5	-2	2	-5	-1
OC(CN1CCN(C(c2ccccc2)c2ccccc2)CC1)c1ccccc1 (configuration not stated)	1	-10	-25	26	-12	5
NC(=O)C1(NC(=O)[C@@H]2CC3(CC(c4cccc(NC(=O)c5cc([N+](=O)[O-])cc([N+](=O)[O-])c5)c4)=NO3)CN2C(=O)c2ccccc2)CC1 (some centres not stated)	1	-5	11	-5	8	2
CC1(C)Cc2ccccc2C(=O)N1	1	-3	12	-12	14	-1
O=C(CN1CCN(c2ccccn2)CC1)Nc1ccccc1C(=O)Nc1ccccc1	14	2	-1	17	1	4
O=C(Nc1ccc(N2CCOCC2)cc1)Nc1ccc(Cl)c(Cl)c1	43*	4	-33	55*	-18	48*
COC(=O)c1cnc(Nc2ccc(Cl)cc2)c([N+](=O)[O-])c1	1	0	9	-14	-5	0
O=C(Nc1ccc2c(c1)OCCO2)C1c2ccccc2OCC(=O)N1Cc1ccc2c(c1)OCO2 (configuration not stated)	3	.	.	.	8	-16
O=c1c2[nH]c3ccccc3c2ncn1CCC1=CCCCC1	1	-2	6	-5	3	7
CCOC(=O)c1cc(-c2csc(COc3ccccc3Cl)n2)on1	0	-4	-2	5	-5	-6
CCC1CCCCN1S(=O)(=O)c1ccc(NC(=O)c2nc(S(C)(=O)=O)ncc2Cl)cc1 (configuration not stated)	11	-5	-6	28	-12	59*
CSc1ccccc1NC(=S)NCc1ccc(Cl)cc1	2	-2	-10	26*	-1	3
CCOc1ccc(CCN2C(=S)N([C@@H](Cc3ccc(O)cc3)CN3CCC[C@@H]3CN3C(=S)NC[C@@H]3CC(C)C)C[C@@H]2Cc2ccccc2)cc1	2	8	17	-3	23*	-12
COc1ccc(OC)c(NC(=O)COC(=O)c2c3c(nc4ccccc24)CCCC3)c1	12	-7	-19	38*	-10	23
CCOC(=O)c1[nH]c(C)c(CN(CCc2ccccc2)S(C)(=O)=O)c1C	4	-7	7	-23	3	-10
COc1cc(C(=O)NCC(=O)N/N=C(\C)Cc2ccccc2)cc(OC)c1OC	0	-5	2	-3	-2	6
COc1ccccc1N1C(=O)c2ccc(C(=O)Nc3ccc(F)cc3)cc2C1=O	8	2	-7	5	-1	-2
O=C(NCc1cccnc1)C1CCCN(S(=O)(=O)c2cccc3nsnc23)C1 (configuration not stated)	1	-9	-22	38*	-2	1
O=C1NC[C@@H](CCCCN2C[C@H](Cc3ccc(O)cc3)N(CCC3CCCCC3)C(=O)C2=O)N(Cc2ccccc2)C1=O	2	.	.	.	-2	7
CC(=O)c1ccc(OCC(=O)NCCC2=CCCCC2)cc1	3	-6	24*	-19	13	-8
NC(=O)N/N=C/c1c(F)c(F)c(F)c(F)c1F	1	-5	7	-3	3	-7
COc1ccc2oc(C(=O)NCC3CCCO3)c(C)c2c1 (configuration not stated)	2	-2	4	-2	3	5
CSc1cccc(NS(=O)(=O)c2cc(Br)cnc2N)c1	3	-6	-24	63*	-14	25
CCC(C)(C(=O)Nc1c(C)cccc1C)N(C)C(=O)c1ccc2ccccc2n1 (configuration not stated)	1	-1	4	-3	15	37*
CCCc1c(-c2cccc(Br)c2)ncn1Cc1cccc(-c2ccccc2)c1	3	.	.	.	-14	6
SMILES	M4 ag	M1 ag	CHRM1 PAM	M1 antag	M4 PAM	CHRM4 antagonist
CSc1cccc(NS(=O)(=O)c2ccccc2)c1	2	-3	3	-3	-4	3
CCc1ccccc1NC(=O)CN1CCN(C(=O)CN2C(=O)NC3(CCCCC3C)C2=O)CC1 (configuration not stated)	0	-2	-1	1	-2	1
c1ccc(Cc2noc(CN3CCN(C4CCc5ccccc5C4)CC3)n2)cc1 (configuration not stated)	5	-8	-27	88*	-26	15
CCOC1=C2[C@@H](CN(S(=O)(=O)c3ccccc3C)[C@H]2c2ccc(Cl)cc2)[C@H]2C(=O)N(c3ccccc3)C(=O)[C@H]2C1	0	-4	4	-11	-5	0
Cc1ccccc1Cn1c(C)nc2ccccc21	11	0	-17	39*	-8	19
N#Cc1ccc(N2CCN(C(=O)c3cccc(F)c3)CC2)c(F)c1	8	2	-3	-10	16*	-21
CC(C)(O)C#Cc1ccc([C@@H]2C[C@H]3CN(c4ccccc4)C(=O)[C@]34CCCN24)s1	1	-10	-26	42*	-17	12
CC(C)CN(Cc1c(O)ccc2c3c(c(=O)oc12)CCC3)CC(C)C	-1	-9	-5	1	-30	28*
O=C(CN1CCN(S(=O)(=O)c2ccc(Br)s2)CC1)NC1CCCCC1	2	-1	11	-8	10	-7
CC1(C(=O)NS(=O)(=O)c2ccccc2Cl)CCN1C(=O)CC1CCCC1 (configuration not stated)	1	0	7	-2	15*	-11
Cc1ccc(S(=O)(=O)/N=C(/Nc2ccc3[nH]c(=O)[nH]c3c2)c2ccc(F)cc2)cc1	0	-6	8	-10	0	-3
CC(C)(C)C(=O)Nc1ccc(S(=O)(=O)Nc2nccs2)cc1	1	-5	-5	15	-2	7
COCc1cc(C)nc(SCC[N+](C)(C)CC(=O)Nc2cccc(C(F)(F)F)c2)c1C#N	0	-9	-20	40*	-6	-3
